TDP1 cell CPT = growth inhibition of DT40 Tdp1-/-;hTDP1 cells with camptothecin (screen for TDP1 inhibitors). chicken DT40 Tdp1-/-;hTDP1 cells + 20 nM CPT, ATP luminescence, 48 h. hit rate 12% among 420,000. AID 686979. Potency, µM (titrated, usually from 46.2 µM), inactives show at the highest dose activity change, negative = growth inhibition, usual class: inhibitors; note: potency is the fitted concentration of half-maximal effect; nearly all actives have a fitted effect of over 55% in size
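Chicken DT40 Tdp1-/- cells complemented with human TDP1, 400 cells/well, exposed to compounds plus 20 nM camptothecin for at least 48 h at 37 C; viability read as ATP content by CellTiter-Glo luminescence.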
ELG1 DNA repair = blocks ELG1-dependent DNA repair in HEK293T cells. HEK293T ELG1-luciferase reporter, luminescence, 16 h; DNA damage induced by 5-fluorouridine. Potency, µM (highest dose often 46.1 µM), for the others: top-dose activity change, negative = inhibition, actives largely listed as inhibitors. hit rate 2.3% among 330,000; note: potency is the fitted concentration of half-maximal effect; nearly all actives have a fitted effect of over 55% in size
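Overnight (16 hr) co-exposure of 2,000 cells/well to 5-fluorouridine and compound at 37 °C preceded detection. Luciferase was quantified via ONE-Glo luminescence; loss of signal denotes inhibition.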
HT1080-NT tox = kills 2HG-producing HT-1080-NT fibrosarcoma cells | HT-1080-NT fibrosarcoma viability, CellTiter-Glo ATP luminescence, 48 h | hit rate 1.6% among 360,000 | Potency, µM (titrated, usually from 46.1 µM), for the others: at the top dose activity, negative = less viability, most hits filed as cytotoxic;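 note: NT is the 2HG producing partner of a matched IDH1 knockdown line; potency is the fitted concentration of half-maximal effect; 0% = DMSO-treated cells and -100% = media-only wells without cells; nearly all actives have a fitted effect of over 55% in size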
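A 48-hour cytotoxicity screen used HT-1080-NT cells plated 2 hours before compound delivery. ATP-based CellTiter-Glo luminescence measured viability, normalized to DMSO and no-cell controls.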
HT1080 IDH1KD tx = toxicity to HT-1080 IDH1 knockdown cells (counter line). HT-1080 IDH1 knockdown viability, ATP luminescence, 48 h. Potency, µM (titrated, usually from 46.1 µM), for inactives: at the highest dose activity, negative = toxicity, hits mostly cytotoxic. hit rate 2% among 360,000;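 note: potency is the fitted concentration of half-maximal effect; 0% = DMSO wells and -100% = cell-free medium wells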
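Using the IDH1-knockdown HT-1080 line run in the same batch and compound series as the NT line, viability after 48 h at 37 °C was determined by CellTiter-Glo luminescence and expressed as % activity.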
IL-1B inflam inh = blocks inflammasome-driven IL-1 beta release; THP-1 LPS/ATP IL-1B secretion, AlphaLISA, 16 h; stronger effect = lower value; activity change, % at 57.5 µM; hit rate 4.7% among 360,000; AID 743279; in the data active = activity change below about -50%; inconclusive = mostly about -30% to -49%
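THP-1 cells pretreated 1 hr with compounds (up to 57.5 uM final), then stimulated with LPS (250 ng/mL final) plus ATP (1.25 mM final); secreted IL-1B measured by AlphaLISA after 16 hr, decreased signal indicating inhibition.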
DT40 TDP1 no CPT = qHTS for Inhibitors of human tyrosyl-DNA phosphodiesterase 1 (TDP1): qHTS in cells in absence of CPT | DT40 Tdp1-/- hTDP1 cells, no CPT, ATP luminescence, 48 h | Potency, µM (series often up to 46.2 µM), without a hit: at the top dose activity change, negative = growth inhibition, most hits filed as inhibitors | hit rate 15% among 420,000; note: potency is the fitted concentration of half-maximal effect; nearly all actives have a fitted effect of over 55% in size
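Camptothecin absent (DMSO only). Human TDP1-complemented DT40 knockout cells, 400 cells/well, 37 °C for minimum 48 hr; ATP measured via CellTiter-Glo, 30 min dark incubation, luminescence.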
* = called active by the depositor; ? = inconclusive; / = no result given. Sampled rows, rich in hits. Any-hit rate of the full collection: about 19%. Unless noted, calls come from the whole dose curve; as a rule, active = well fitted curve in the direction sought with a large enough effect; inconclusive = small, poorly fitted or top-dose-only effect, or another doubt; inactive = no such curve, though single readings can be large; an effect the other way counts as inactive or inconclusive. Unless noted, % is set by controls: 0 for no effect and ±100 for the full control effect.

SMILES	TDP1 cell CPT	ELG1 DNA repair	HT1080-NT tox	HT1080 IDH1KD tx	IL-1B inflam inh	DT40 TDP1 no CPT
O=C(Nc1ccc(N2CCOCC2)cc1)c1ccncc1	-8.9%	?	15.7%	10.0%	8.9	8.3%
CCN1CCCc2cc(CN(CCN3CCOCC3)C(=S)Nc3cccc(OC)c3)ccc21	?	?	0.7%	-6.6%	-1.7	20.6µM*
O=C(CN1C(=O)CCC1=O)Nc1cccc(NC(=O)CN2C(=O)CCC2=O)c1	-4.3%	-5.5%	1.4%	-1.3%	0.0	1.7%
COc1cccc(Oc2ccc(C(F)(F)F)cc2NC(=O)CCc2nc3ccccc3c(=O)[nH]2)c1	16.4µM*	0.3%	-20.6%	-25.6%	17.8	18.4µM*
Cc1ccc2nc(NC(=O)c3cc(-c4ccco4)nc4ccccc34)sc2c1	?	-17.2%	?	?	-6.5	?
COC(=O)[C@]12CCCCC=C1N(CCC1=CCCCC1)C(=O)[C@H](CC(=O)N1CCOCC1)C2	?	/	4.6%	2.5%	3.3	?
CCCn1c(-c2ccc(S(=O)(=O)N3CCOCC3)cc2)csc1=Nc1ccc(OCC)cc1	4.11µM*	/	/	/	/	2.91µM*
CC(=O)c1cccc(N2C(=O)CN(S(C)(=O)=O)CC2(C)C(=O)NC2CCCC2)c1 (stereo unspecified)	-17.8%	/	/	/	/	-10.7%
COCCNC(=O)C(c1ccc(F)cc1)N(Cc1ccccc1)C(=O)CCC(=O)Nc1ccccn1 (stereo unspecified)	1.4%	-5.8%	7.2%	-0.2%	-8.6	-7.7%
COc1ccccc1NC(=O)CN1CCN(c2ccccc2F)CC1	20.6µM*	-10.1%	2.0%	-0.7%	-9.0	?
COc1cc(CN2CCC(CO)(Cc3cccc(C(F)(F)F)c3)CC2)ccc1F	20.6µM*	?	0.8%	-6.6%	-52.3*	23.1µM*
CC(=O)C1(O)C(C)CC2C3CC(F)C4(O)CC(O)CCC4(C)C3CCC21C (stereo unspecified)	-5.8%	/	0.9%	-1.5%	9.3	-17.8%
O=C(N/N=C/c1sc2ccccc2c1O)c1cccc2ccccc12	2.59µM*	-8.7%	?	?	96.0	5.17µM*
COc1ccccc1C(c1c(O)cc(C)n(Cc2ccco2)c1=O)N1CCCCC1 (stereo unspecified)	-20.8%	/	/	/	/	3.1%
Cc1occc1C(=O)NCc1nc(-c2ccc(Cl)cc2)no1	3.7%	3.4%	-11.9%	-5.6%	-6.8	-17.3%
CC(C)(C)NCc1ccccc1OCc1cccs1	-27.3%	-2.1%	3.7%	-4.3%	?	-22.6%
CCOc1ccc(NC2c3ccccc3C(=O)N2Cc2ccco2)cc1 (stereo unspecified)	16.4µM*	?	-3.8%	-6.3%	12.5	11.6µM*
CC1CCN(Cc2cc(=O)oc3ccc(C(C)C)cc23)CC1	25.9µM*	6.5%	-0.7%	-2.4%	-4.2	?
Cc1ccc(N=Nc2ccc(O)c3ncccc23)cc1C	2.31µM*	?	?	?	103.3	2.31µM*
O=C(CSc1nnc(COc2ccc(F)cc2)o1)N1c2ccccc2CCc2ccccc21	?	?	-23.2%	?	-11.8	16.4µM*
CC(C)(C)c1ccc2c(c1)OC(C(=O)N/N=C/c1ccc([N+](=O)[O-])o1)CO2 (stereo unspecified)	16.4µM*	?	-25.2%	?	-8.5	11.6µM*
Cc1cccc(OCc2nnc(SCC(=O)N3c4ccccc4CCc4ccccc43)o2)c1	?	?	-7.6%	-13.5%	?	?
Cc1cc(=O)oc2cc(O[C@@H]3O[C@H](C(=O)O)[C@@H](O)[C@H](O)[C@H]3O)ccc12	14.7%	/	/	/	/	-4.2%
COC(=O)c1ccc(S(=O)(=O)NCCSc2nnc3c4ccccc4n(C)c3n2)cc1	?	?	2.9%	-10.6%	10.8	14.6µM*
COC(=O)[C@@]12C[C@@H](CC(=O)N3CCCC3)C(=O)N(Cc3ccccc3)C1=CCC(C)(C)C2	23.1µM*	/	5.3%	-17.8%	24.7	?
SMILES	TDP1 cell CPT	ELG1 DNA repair	HT1080-NT tox	HT1080 IDH1KD tx	IL-1B inflam inh	DT40 TDP1 no CPT
CC(NC(=O)c1ccc(Cn2c(=O)c3cccn3c3cccnc32)cc1)c1ccccc1 (stereo unspecified)	-29.0%	/	/	/	/	?
C[C@@H]1CCCCO[C@@H](CN(C)C(=O)c2ccncc2)[C@@H](C)CN([C@H](C)CO)C(=O)c2cc(N(C)C)ccc2O1	4.2%	/	4.2%	8.1%	2.6	1.8%
O=C(O/N=C\c1ccc(N2CCCCC2)c([N+](=O)[O-])c1)c1c(F)cccc1F	?	-3.1%	-13.9%	-13.9%	-13.5	?
COc1ccc(NC(=O)COc2ccc(/C=N/NC(=O)c3cccnc3)cc2OC)cc1	18.4µM*	?	2.9%	0.2%	-7.1	23.1µM*
COCCn1c(=O)c(-c2ccc(OC)cc2)nc2cnc(OCc3ccccc3)nc21	-2.3%	/	/	/	/	14.0%
CCOC(=O)c1cnc2c(ccc3ccccc32)c1Nc1cccc(C(F)(F)F)c1	-28.6%	/	/	/	/	-3.6%
CCCCOc1cccc(C(=O)Nc2cccc3ccc(C)nc23)c1	?	/	/	/	/	23.1µM*
CCCCN1C(=O)C(CC(=O)NC2CC2)CC(C(=O)N2CCOCC2)=C1C (stereo unspecified)	-1.3%	/	9.3%	6.6%	3.3	8.4%
O=C(Nc1cccc(C(=O)N2CCN(c3ccc(Cl)cc3)CC2)c1)c1nsc2ccccc12	14.6µM*	/	/	/	/	10.3µM*
CCN(CC)c1cc2c(cc1F)c(=O)c(S(=O)(=O)c1ccccc1)cn2Cc1ccccc1	14.6µM*	/	/	/	/	16.4µM*
CN(C)Cc1ccccc1-c1cc(NC2CC2)ncn1	-7.5%	/	/	/	/	1.9%
Cc1cc(Cl)ccc1OCC(=O)NNC(=O)C1CCN(c2ncnc3sc(C)c(C)c23)CC1	?	?	?	?	28.2	?
CCc1cc(=O)[nH]c(SCc2nc(-c3ccc(C(F)(F)F)cc3)no2)n1	23.1µM*	/	/	/	/	16.4µM*
O=C(COC(=O)c1ccc(O)cc1)Nc1ccc(N2CCCCC2)cc1	?	15.6%	0.1%	-2.9%	4.7	20.6µM*
Cc1ccccc1NC(=O)/C=C/c1cccc(C(F)(F)F)c1	-19.3%	17.3%	-7.4%	7.8%	-56.9*	-22.6%
COc1ccc(-c2nc3ccccc3c(=O)n2CC(C)C)cc1	?	-1.2%	0.9%	4.1%	30.9	?
COc1ccc(Nc2c(-c3ccco3)nc3ccc(C)cn23)cc1	-21.4%	5.7%	-2.7%	-1.6%	7.5	-15.1%

Compound activity (PubChem BioAssay)
